Where a name gives a salt, the structure may show the parent alone. ± gives the standard error. Out of some 1,300 compounds screened, about 130 (10%) showed an effect of 50% or more. The list comes from a sample in which strong results are over-represented; it also holds similar structures and randomly drawn compounds.

For this assay, the system named is Trichoderma virens ATCC 9645. As to the kind of experiment: growth yield (OD600) with compound + IPBC relative to untreated control; higher = less growth inhibition. Conditions: compound concentration: 100 uM, IPBC concentration: 200 ng/ml. The gist of the method:
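Trichoderma virens ATCC 9645 spores from 7-day potato dextrose agar plates were suspended in potato dextrose broth at 15,000 spores ml^−1. Aliquots of 100 μl with library compounds at 100 μM final, with or without a co-applied biocide at 200 ng ml^−1, were grown in 96-well plates at 30 °C. OD600 was read at 40 h and 72 h on a BioTek EL800. Growth is expressed relative to the control without either agent, as means of duplicate screens.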

As for `Nc1nc(/C(=C/CC(=O)O)C(=O)N[C@@H]2C(=O)N3C(C(=O)O)=CCS[C@H]23)cs1` [Ceftibuten] + CCCCNC(=O)OCC#CI [3-iodo-2-propynyl butylcarbamate (IPBC)], the growth yield reads like this: (40 h) 92.4 ± 4.8%; (72 h) 94 ± 3.1%.

As for `CCCNC(=O)NS(=O)(=O)c1ccc(Cl)cc1` [Chlorpropamide] + CCCCNC(=O)OCC#CI [3-iodo-2-propynyl butylcarbamate (IPBC)], the growth yield runs as follows: (40 h) 93.7 ± 4.1%; (72 h) 102 ± 2.2%.

In the case of `CCN(CC)C(=S)SSC(=S)N(CC)CC` [Disulfiram] + CCCCNC(=O)OCC#CI [3-iodo-2-propynyl butylcarbamate (IPBC)], the growth yield is, setting by setting: (40 h) 33.7 ± 3.8%; (72 h) 92.4 ± 1.6%.

On to `C=CCC1(CC(C)C)C(=O)NC(=O)NC1=O` [Butalbital] + CCCCNC(=O)OCC#CI [3-iodo-2-propynyl butylcarbamate (IPBC)], for which the growth yield is 85.6 ± 1.4% (40 h) and 93.2 ± 0.94% (72 h).

Turning to `COc1ccc([C@@H]2Sc3ccccc3N(CCN(C)C)C(=O)[C@@H]2OC(C)=O)cc1` [Diltiazem hydrochloride] + CCCCNC(=O)OCC#CI [3-iodo-2-propynyl butylcarbamate (IPBC)], the growth yield (40 h) is 80.85 ± 0.48% and the growth yield (72 h) is 88.4 ± 2.2%.

For the compound `CC(C)C[C@H](CN)CC(=O)O` [Pregabalin] + CCCCNC(=O)OCC#CI [3-iodo-2-propynyl butylcarbamate (IPBC)], the growth yield (40 h) stood at 85.3 ± 0.79% and the growth yield (72 h) stood at 89.14 ± 0.21%.

As to `CN(C)c1cc(NC(=O)CNC(C)(C)C)c(O)c2c1C[C@H]1C[C@H]3[C@H](N(C)C)C(O)=C(C(N)=O)C(=O)[C@@]3(O)C(O)=C1C2=O` [Tigecycline] + CCCCNC(=O)OCC#CI [3-iodo-2-propynyl butylcarbamate (IPBC)], the growth yield reads like this: (40 h) 80.7 ± 3.5%; (72 h) 79 ± 2%.

For `N=C(N)NC(=N)NCCc1ccccc1` [Phenformin hydrochloride] + CCCCNC(=O)OCC#CI [3-iodo-2-propynyl butylcarbamate (IPBC)], the growth yield was determined as 86.25 ± 0.48% (40 h) and 92 ± 2.4% (72 h).

Consider `CC(C)NC(=N)NC(=N)Nc1ccc(Cl)cc1` [Proguanil hydrochloride] + CCCCNC(=O)OCC#CI [3-iodo-2-propynyl butylcarbamate (IPBC)], for which the growth yield (40 h) worked out at 92.8 ± 2.2% and the growth yield (72 h) turned out to be 104 ± 1.8%.

Regarding `N=C(NCCCCCCNC(=N)NC(=N)Nc1ccc(Cl)cc1)NC(=N)Nc1ccc(Cl)cc1` [Chlorhexidine] + CCCCNC(=O)OCC#CI [3-iodo-2-propynyl butylcarbamate (IPBC)], the growth yield (40 h) was 4.61 ± 0.16% and the growth yield (72 h) came to 3.67 ± 0.32%.

For the compound `CCN(CC)C(=O)N1CCN(C)CC1` [Diethylcarbamazine citrate] + CCCCNC(=O)OCC#CI [3-iodo-2-propynyl butylcarbamate (IPBC)], the growth yield is, setting by setting: (40 h) 83.4 ± 2.4%; (72 h) 94.1 ± 1.4%.

The record behind these values is the supplement of paper PMC8007513.
